The values that follow come from PubChem BioAssay (EPA / NIEHS).

Holding throughout (conditions): primary human HUVEC with PBMC; actives raise or lower the signal
A short description of assay [1]: BSK_LPS_PGE2: BioMAP Diversity Plus: LPS Assay for Prostaglandin E2 (PGE2) Biomarker Activity (AID 2283082). The essentials: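 HUVEC plus human PBMC co-culture stimulated with LPS; secreted PGE2 quantified by ELISA 24 h after chemical dosing. Activity fitted bidirectionally against DMSO baseline; parallel SRB staining (0.1% SRB after 10% TCA fixation, 560 nm) flags overt cytotoxicity.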

Read-out in assay [2]: Tissue Factor, F3 (gene 2152)
In words: BSK_LPS_TissueFactor: BioMAP Diversity Plus: LPS Assay for Tissue Factor Biomarker Activity (AID 2283084). The essentials: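 ELISA signal for cell-surface Tissue Factor (CD142) was read 24 h after compound dosing of an LPS-stimulated human endothelial–PBMC primary co-culture. Gain or loss of signal was scored relative to DMSO.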

Read-out in assay [3]: Tumor necrosis factor (Homo sapiens) (UniProt P01375)
In words: BSK_LPS_TNFa: BioMAP Diversity Plus: LPS Assay for Tumour Necrosis Factor alpha (TNFa) Biomarker Activity (AID 2283085). A digest of the protocol:
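Human umbilical vein endothelial cells co-cultured with PBMC and stimulated with LPS. TNFa was measured by ELISA 24 h after chemical dosing, fitted bidirectionally relative to DMSO.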

Read-out in assay [4]: Vascular cell adhesion molecule 1 (VCAM1), VCAM1 (gene 7412)
In words: BSK_LPS_VCAM1: BioMAP Diversity Plus: LPS Assay for Vascular cell adhesion molecule 1 (VCAM1) Biomarker Activity (AID 2283086). A digest of the protocol: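 Human umbilical vein endothelial cells co-cultured with PBMC and stimulated with LPS; VCAM-1 measured by ELISA 24 h after dosing. Bidirectional curve fitting against DMSO baseline; cytotoxicity tracked in parallel by SRB total-protein staining.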

Read-out in the next assay: CD38, CD38 (gene 952)
In words: BSK_SAg_CD38: BioMAP Diversity Plus: SAg Assay for CD38 Biomarker Activity (AID 2283087). The essentials:
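Human HUVEC plus PBMC co-culture stimulated with superantigen; CD38 measured by ELISA 24 h after chemical dosing. Fluorescence read-out, bidirectional fit against DMSO; cytotoxicity tracked in parallel by SRB and Alamar Blue.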

Read-out in a further assay: CD40, CD40 (gene 958)
In words: BSK_SAg_CD40: BioMAP Diversity Plus: SAg Assay for CD40 Biomarker Activity (AID 2283088). The essentials:
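Compounds were dosed onto a human primary endothelial–PBMC co-culture, and after 24 h CD40 was quantified by ELISA using a fluorescence signal. Activity in either direction was fitted relative to DMSO.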

Read-out in another assay: CD69, CD69 (gene 969)
In words: BSK_SAg_CD69: BioMAP Diversity Plus: SAg Assay for CD69 Biomarker Activity (AID 2283089).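 For AC50: cell surface CD69 protein quantified by ELISA with fluorescence detection.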 The essentials: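 HUVEC co-cultured with PBMC were dosed with chemical, and CD69 was measured by ELISA with fluorescence read-out 24 h later. Bidirectional curve fitting used DMSO as negative control and activity baseline.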

Read-out in assay [5]: Monocyte Chemoattractant Protein-1 (MCP1), CCL2 (gene 6347)
In words: BSK_SAg_MCP1: BioMAP Diversity Plus: SAg Assay for Monocyte Chemoattractant Protein-1 (MCP1) Biomarker Activity (AID 2283090). The essentials:
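MCP-1 levels in the endothelial–PBMC SAg co-culture were quantified by ELISA at 24 h post-dosing; both increases and decreases versus DMSO scored. Cytotoxicity monitored by SRB total protein in parallel cultures.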

Read-out in assay [6]: Macrophage colony-stimulating factor (MCSF), CSF1 (gene 1435)
In words: BSK_LPS_MCSF: BioMAP Diversity Plus: LPS Assay for Macrophage colony-stimulating factor (MCSF) Biomarker Activity (AID 2283083). A digest of the protocol:
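ELISA readout of M-CSF after 24 h compound exposure in a human endothelial/PBMC co-culture. Activity, in either direction, is fitted relative to DMSO vehicle.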

“And” between values parts separate entries of the source, which are not always exact repeats. Equal entries are not always repeated. The source made the active and inactive calls. Rule for the calls: active = hit-call score of the fitted dose curve at least 0.9, where 1 is the maximum; inactive = score below 0.9.

Chain of Tumor necrosis factor (Homo sapiens) (P01375 whole entry, looked up): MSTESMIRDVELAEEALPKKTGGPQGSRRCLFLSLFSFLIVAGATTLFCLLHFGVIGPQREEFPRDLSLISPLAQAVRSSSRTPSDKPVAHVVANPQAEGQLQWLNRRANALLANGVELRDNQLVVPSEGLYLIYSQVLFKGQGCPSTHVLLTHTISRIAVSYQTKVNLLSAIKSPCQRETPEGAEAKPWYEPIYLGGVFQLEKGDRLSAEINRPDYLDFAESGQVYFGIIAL

On to `NC(N)=O`, for which the outcome in [1] is “inactive”; in [2], “inactive”; in assay [3], “inactive”; in assay [4], “inactive”; with CD38, CD38 (gene 952), “inactive”; with CD40, CD40 (gene 958), “inactive”. Also, the outcome with CD69, CD69 (gene 969) is “inactive”; in [5] it was “inactive”.

Take `O=C(O)c1cccc(C(=O)O)c1`: the outcome is “inactive” in assay [1]; “inactive” in assay [6]; “inactive” in assay [2]; “inactive” in assay [3]; “inactive” in assay [4]; “inactive” in the assay with CD38, CD38 (gene 952). For the same compound, the outcome is “inactive” in the assay with CD40, CD40 (gene 958); “inactive” in the assay with CD69, CD69 (gene 969); “inactive” in assay [5].

Turning to `OC[C@H]1O[C@@](CO)(O[C@H]2O[C@H](CO)[C@@H](O)[C@H](O)[C@H]2O)[C@@H](O)[C@@H]1O`, the outcome in assay [1] was “inactive”; in assay [6], “inactive”; in assay [2], “inactive”; in [3], “inactive”; in assay [4], “inactive”; with CD38, CD38 (gene 952), “inactive”. For the same compound, the outcome was “inactive” with CD40, CD40 (gene 958); “inactive” in the assay with CD69, CD69 (gene 969); “inactive” in assay [5].

For the compound `O=C(O)[C@H](O)[C@@H](O)C(=O)O`, the outcome is “inactive” in assay [1]; “inactive” in assay [6]; “inactive” in assay [2]; “inactive” in assay [3]; “inactive” in [4]; “inactive” in the assay with CD38, CD38 (gene 952). The outcome with CD40, CD40 (gene 958) is “inactive”; with CD69, CD69 (gene 969) it was “inactive”; in assay [5] it was “inactive”.

For `CCCOc1ccc(S(=O)(=O)N2CCN(CC)CC2)cc1-c1nc2c(CC)n(Cc3ccccn3)nc2c(=O)[nH]1`, the outcome was “inactive” in assay [1]; “inactive” in assay [6]; “inactive” in [4]; “inactive” with CD38, CD38 (gene 952); “inactive” with CD40, CD40 (gene 958); “inactive” with CD69, CD69 (gene 969). Also, in assay [5], the outcome was inactive. For the same compound, in assay [3], the concentration at half-maximal activity (AC50) is 3.63 µM (active).

As to `Cc1nc(-c2ccccn2)ncc1C(=O)Nn1cc(C)c2cc(F)ccc21`, the outcome is “inactive” in assay [1]; “inactive” in assay [6]; “inactive” in [3]; “inactive” in assay [4]; “inactive” with CD38, CD38 (gene 952); “inactive” in the assay with CD40, CD40 (gene 958). The outcome with CD69, CD69 (gene 969) is “inactive”; in [5] it was “inactive”.

`CCCCCCCCCCCCCCCCOS(=O)(=O)O`: the outcome is “inactive” in assay [1]; “inactive” in [6]; “inactive” in assay [2]; “inactive” in [3]; “inactive” in [4]; “inactive” with CD40, CD40 (gene 958). The outcome in the assay with CD69, CD69 (gene 969) was “inactive”; in [5], “inactive”. In the assay with CD38, CD38 (gene 952), the AC50 is 5.57 µM (active).

For the compound `OC(O)(C(F)C(O)(O)C(F)(F)F)C(F)(F)F`, the outcome in assay [1] is “inactive”; in assay [6], “inactive”; in assay [4], “inactive”; with CD40, CD40 (gene 958), “inactive”; with CD69, CD69 (gene 969) it was “inactive”; in assay [5], “inactive”. Further, the AC50 in assay [3] was 4 µM (active) and 13.3 µM (active); with CD38, CD38 (gene 952), 16.6 µM (active) and 18.1 µM (active).

Regarding `CC(C)C(=O)Nc1ccc([N+](=O)[O-])c(C(F)(F)F)c1`, the outcome in assay [1] is “inactive”; in assay [6], “inactive”; in [3], “inactive”; in assay [4], “inactive”; in the assay with CD40, CD40 (gene 958), “inactive”; in assay [5], “inactive”. Moreover, the AC50 in the assay with CD38, CD38 (gene 952) is 14.7 µM (active); in the assay with CD69, CD69 (gene 969) it was 20 µM (active).

For `CCCCC(CC)C(=O)OCCOCCOCCOC(=O)C(CC)CCCC` (stereo unspecified), the outcome was “inactive” in assay [1]; “inactive” in assay [6]; “inactive” in assay [2]; “inactive” in assay [3]; “inactive” in assay [4]; “inactive” in the assay with CD38, CD38 (gene 952). For the same compound, the outcome is “inactive” with CD40, CD40 (gene 958); “inactive” in the assay with CD69, CD69 (gene 969); “inactive” in assay [5].

Turning to `CC(C)c1nnc2ccc(-c3ocnc3-c3cc(F)ccc3F)cn12`, the AC50 in [1] was 0.346 µM (active); in assay [2], 0.356 µM (active); in [3], 0.148 µM (active); in assay [4], 0.979 µM (active); in the assay with CD69, CD69 (gene 969), 3.59 µM (active); in [5], 3.97 µM (active). Further, the outcome is “inactive” in assay [6]; “inactive” in the assay with CD38, CD38 (gene 952); “inactive” with CD40, CD40 (gene 958).

Turning to `CC(C)CCCCCCOC(=O)C1CCCCC1C(=O)OCCCCCCC(C)C` (stereo unspecified), the outcome in assay [1] is “inactive”; in assay [6], “inactive”; in assay [3], “inactive”; in assay [4], “inactive”; with CD38, CD38 (gene 952) it was “inactive”; in the assay with CD40, CD40 (gene 958), “inactive”. In addition, the outcome in the assay with CD69, CD69 (gene 969) was “inactive”; in assay [5], “inactive”.

`CC[C@H](C)C(=O)O[C@H]1C[C@H](O)C=C2C=C[C@H](C)[C@H](CC[C@@H](O)C[C@@H](O)CC(=O)O)[C@H]21`: the outcome in assay [1] was “inactive”; in [6] it was “inactive”; in [3], “inactive”; in [4], “inactive”; with CD38, CD38 (gene 952) it was “inactive”; in the assay with CD40, CD40 (gene 958), “inactive”. Also, the outcome with CD69, CD69 (gene 969) was inactive. For the same compound, in [5], the AC50 is 14.6 µM (active).

Regarding `c1ccc2ncccc2c1`, the outcome was “inactive” in assay [1]; “inactive” in [6]; “inactive” in [3]; “inactive” in [4]; “inactive” with CD38, CD38 (gene 952); “inactive” in the assay with CD40, CD40 (gene 958). For the same compound, the outcome is “inactive” in the assay with CD69, CD69 (gene 969) and “inactive” in assay [5].

As to `Cn1c(=O)c2[nH]cnc2n(C)c1=O`, the outcome in assay [1] is “inactive”; in assay [6], “inactive”; in [2] it was “inactive”; in assay [3] it was “inactive”; in assay [4], “inactive”; with CD38, CD38 (gene 952), “inactive”. For the same compound, the outcome with CD40, CD40 (gene 958) was “inactive”; with CD69, CD69 (gene 969), “inactive”; in assay [5], “inactive”.

On to `Cc1cccc(O)c1C`, for which the outcome in [1] is “inactive”; in [6], “inactive”; in assay [3] it was “inactive”; in [4] it was “inactive”; in the assay with CD38, CD38 (gene 952) it was “inactive”; with CD40, CD40 (gene 958), “inactive”. Moreover, the outcome with CD69, CD69 (gene 969) was “inactive”; in assay [5], “inactive”.

For `CCCC(CCC)C(=O)O`, the outcome in assay [1] was “inactive”; in [6], “inactive”; in assay [2], “inactive”; in assay [3], “inactive”; in [4], “inactive”; in the assay with CD38, CD38 (gene 952), “inactive”. Moreover, the outcome is “inactive” in the assay with CD40, CD40 (gene 958); “inactive” with CD69, CD69 (gene 969); “inactive” in assay [5].

As for `CC(C)CC(C)O` (stereo unspecified), the outcome is “inactive” in assay [1]; “inactive” in [6]; “inactive” in [2]; “inactive” in assay [3]; “inactive” in assay [4]; “inactive” in the assay with CD38, CD38 (gene 952). The outcome is “inactive” with CD40, CD40 (gene 958); “inactive” in the assay with CD69, CD69 (gene 969); “inactive” in assay [5].

In the case of `CCc1cccc(CC)c1N`, the outcome was “inactive” in assay [1]; “inactive” in assay [6]; “inactive” in assay [2]; “inactive” in [3]; “inactive” in assay [4]; “inactive” with CD38, CD38 (gene 952). Also, the outcome with CD40, CD40 (gene 958) is “inactive”; with CD69, CD69 (gene 969), “inactive”; in assay [5] it was “inactive”.

Turning to `O=S1(=O)CCCO1`, the outcome in assay [1] was “inactive”; in assay [6] it was “inactive”; in assay [2], “inactive”; in assay [3], “inactive”; in [4], “inactive”; with CD38, CD38 (gene 952), “inactive”. Besides, the outcome with CD40, CD40 (gene 958) was “inactive”; with CD69, CD69 (gene 969), “inactive”; in assay [5] it was “inactive”.
